The whole screen tested about 5,500 compounds, of which about 2,000 (36%) were called active. Inconclusive results (about 18%) are left out. No stated cut-off is given here; in the data, active means normalized growth mostly below about 0.91 (no sharp cut-off); inconclusive means no clear call, values can overlap the other calls; inactive means mostly above about 0.92. The list shows a part of the results.
Assay: chemical genetic growth profiling, strain panel (AID 1159580);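 further: tested at 20 µM; growth read once vehicle control cultures reached saturation at 30 °C; 1 = growth at the plate median or of vehicle wells; lower values mean less growth of the strain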
Conditions: S. cerevisiae deletion strains, growth OD
[1] = locus YAL021C, strain ccr4, hits give low values
[2] = locus YAL026C, strain drs2, hits give low values
[3] = locus YAL030W, strain snc1, hits give low values
[4] = locus YBL061C, strain skt5, hits give low values
[5] = locus YBR009C, strain hhf1, hits give low values
[6] = locus YBR023C, strain chs3, hits give low values
[7] = locus YBR171W, strain sec66, hits give low values
[8] = locus YBR231C, strain swc5, hits give low values
[9] = locus YBR279W, strain paf1, hits give low values
[10] = locus YCL011C, strain gbp2, hits give low values
[11] = locus YCL016C, strain dcc1, hits give low values
[12] = locus YCL061C, strain MRC1, hits give low values
[13] = locus YCL069W, strain vba3, hits give low values
[14] = locus YCR088W, strain abp1, hits give low values
[15] = locus YDL005C, strain med2, hits give low values
[16] = locus YDL040C, strain nat1, hits give low values
[17] = locus YDR001C, strain nth1, hits give low values
[18] = locus YDR069C, strain doa4, hits give low values
[19] = locus YDR137W, strain rgp1, hits give low values
[20] = locus YDR159W, strain sac3, hits give low values
[21] = locus YDR297W, strain sur2, hits give low values
[22] = locus YDR334W, strain swr1, hits give low values
[23] = locus YDR335W, strain msn5, hits give low values
[24] = locus YDR392W, strain spt3, hits give low values
[25] = locus YEL003W, strain gim4, hits give low values
[26] = locus YEL037C, strain rad23, hits give low values
[27] = locus YEL061C, strain CIN8 (second series), hits give low values
[28] = locus YER015W, strain faa2, hits give low values
[29] = locus YER016W, strain bim1, hits give low values
[30] = locus YER111C, strain swi4, hits give low values
[31] = locus YER155C, strain BEM2 (second series), hits give low values
[32] = locus YFR010W, strain ubp6, hits give low values
[33] = locus YGL167C, strain pmr1, hits give low values
[34] = locus YGL173C, strain kem1, hits give low values
[35] = locus YGL227W, strain vid30, hits give low values
[36] = locus YGL240W, strain doc1, hits give low values
[37] = locus YGL253W, strain hxk2, hits give low values
[38] = locus YHR013C, strain ard1, hits give low values
[39] = locus YHR027C, strain rpn1, hits give low values
[40] = locus YHR030C, strain SLT2, hits give low values
[41] = locus YHR079C, strain IRE1, hits give low values
[42] = locus YHR142W, strain chs7, hits give low values
[43] = locus YJL092W, strain hpr5, hits give low values
[44] = locus YJL095W, strain BCK1 (second series), hits give low values
[45] = locus YJL095W, strain BCK1, hits give low values
[46] = locus YJL115W, strain asf1, hits give low values
[47] = locus YJL129C, strain trk1, hits give low values
[48] = locus YJL154C, strain vps35, hits give low values
[49] = locus YJL164C, strain tpk1, hits give low values
[50] = locus YJL166W, strain qcr8, hits give low values
[51] = locus YJL187C, strain SWE1, hits give low values
[52] = locus YJR066W, strain TOR1, hits give low values
[53] = locus YKL160W, strain elf1, hits give low values
[54] = locus YKR026C, strain gcn3, hits give low values
[55] = locus YKR091W, strain srl3, hits give low values
[56] = locus YLL001W, strain dnm1, hits give low values
[57] = locus YLL026W, hits give low values
[58] = locus YLL041C, strain sdh2, hits give low values
[59] = locus YLR027C, strain aat2, hits give low values
[60] = locus YLR113W, strain HOG1, hits give low values
[61] = locus YLR221C, strain rsa3, hits give low values
[62] = locus YLR258W, strain gsy2, hits give low values
[63] = locus YLR262C, strain YPT6 (second series), hits give low values
[64] = locus YLR320W, strain mms22, hits give low values
[65] = locus YLR342W, strain FKS1, hits give low values
[66] = locus YLR357W, strain rsc2, hits give low values
[67] = locus YLR370C, strain arc18, hits give low values
[68] = locus YLR384C, strain iki3, hits give low values
[69] = locus YML120C, strain ndi1, hits give low values
[70] = locus YMR058W, strain fet3, hits give low values
[71] = locus YMR125W, strain sto1, hits give low values
[72] = locus YMR129W, hits give low values
[73] = locus YMR205C, strain PFK2, hits give low values
[74] = locus YMR231W, strain pep5, hits give low values
[75] = locus YNL071W, strain lat1, hits give low values
[76] = locus YNL183C, strain NPR1, hits give low values
[77] = locus YNL209W, strain ssb2, hits give low values
[78] = locus YNL248C, strain rpa49, hits give low values
[79] = locus YNL322C, strain KRE1 (second series), hits give low values
[80] = locus YNR049C, strain mso1, hits give low values
[81] = locus YOR001W, strain rrp6, hits give low values
[82] = locus YOR070C, strain gyp1, hits give low values
[83] = locus YOR080W, strain dia2, hits give low values
[84] = locus YOR083W, strain WHI5, hits give low values
[85] = locus YOR106W, strain vam3, hits give low values
[86] = locus YOR231W, strain MKK1, hits give low values
[87] = locus YOR265W, strain rbl2, hits give low values
[88] = locus YOR270C, strain vph1, hits give low values
[89] = locus YOR290C, strain snf2, hits give low values
[90] = locus YPL051W, strain arl3, hits give low values
[91] = locus YPL078C, strain atp4, hits give low values
[92] = locus YPL106C, strain sse1, hits give low values
[93] = locus YPL240C, strain hsp82, hits give low values
[94] = locus YPL256C, strain CLN2, hits give low values

Measured: normalized growth

O=C(NC1CCCCC1)NC1CCCCC1
inactive: [1] 0.987 | [2] 0.995 | [3] 0.976 | [4] 0.976 | [5] 0.998 | [6] 0.976 | [7] 0.977 | [8] 0.981 | [9] 0.981 | [10] 0.973 | [11] 0.97 | [12] 0.983 | [13] 0.978 | [14] 0.973 | [15] 0.981 | [16] 0.981 | [17] 0.972 | [18] 0.979 | [19] 0.964 | [20] 0.995 | locus YDR195W, strain ref2 0.958 | [21] 0.971 | [22] 0.961 | [23] 0.98 | [24] 0.918 | [25] 0.983 | [26] 0.977 | [27] 0.982 | [28] 0.99 | [29] 0.981 | [30] 0.96 | [31] 0.971 | [32] 0.988 | [33] 0.976 | [34] 0.98 | [35] 0.972 | [36] 0.986 | [37] 0.99 | [38] 0.97 | [39] 1 | [40] 1.08 | [41] 1.07 | [42] 0.956 | [43] 0.981 | [44] 0.973 | [45] 1.07 | [46] 0.969 | [47] 0.953 | [48] 0.972 | [49] 0.995 | [50] 0.985 | [51] 0.979 | [52] 1.01 | [53] 0.977 | [54] 0.972 | [55] 0.977 | [56] 0.966 | [57] 0.981 | [58] 0.982 | [59] 0.991 | [60] 1.03 | [61] 0.976 | [62] 0.972 | [63] 0.96 | [64] 0.974 | [65] 0.975 | [66] 0.977 | [67] 0.983 | [68] 0.951 | [69] 0.969 | [70] 0.987 | [71] 0.96 | [72] 0.977 | [73] 0.969 | [74] 0.978 | [75] 0.985 | [76] 1 | [77] 0.974 | [78] 0.98 | [79] 0.962 | [80] 0.978 | [81] 0.995 | [82] 0.97 | [83] 0.971 | [84] 0.971 | [85] 0.983 | [86] 1.04 | [87] 0.979 | [88] 0.905 | [89] 0.953 | [90] 0.983 | [91] 0.981 | [92] 0.951 | [93] 0.98 | [94] 1.08

NCCNCCNCCN
inactive: [1] 0.984 | [2] 1.01 | [3] 0.998 | [4] 1 | [5] 1.01 | [6] 1.01 | [7] 1 | [8] 0.992 | [9] 0.999 | [10] 0.992 | [11] 1 | [12] 0.986 | [13] 0.995 | [14] 1 | [15] 1.01 | [16] 1 | [17] 0.99 | [18] 1 | [19] 1 | [20] 0.996 | locus YDR195W, strain ref2 0.982 | [21] 0.995 | [22] 1 | [23] 0.998 | [24] 1.01 | [25] 0.999 | [26] 0.994 | [27] 0.998 | [28] 0.991 | [29] 1 | [30] 1 | [31] 1.04 | [32] 0.998 | [33] 0.998 | [34] 1.01 | [35] 1 | [36] 1.02 | [37] 0.994 | [38] 1 | [39] 1 | [40] 1.02 | [41] 1.02 | [42] 0.961 | [43] 0.999 | [44] 0.995 | [45] 0.989 | [46] 1.01 | [47] 0.991 | [48] 1 | [49] 0.997 | [50] 0.994 | [51] 1 | [52] 0.955 | [53] 0.987 | [54] 0.993 | [55] 0.991 | [56] 0.997 | [57] 1.01 | [58] 0.997 | [59] 1 | [60] 0.976 | [61] 0.984 | [62] 1.01 | [63] 0.985 | [64] 1 | [65] 1 | [66] 1.02 | [67] 0.995 | [68] 0.999 | [69] 0.991 | [70] 1 | [71] 1.01 | [72] 0.997 | [73] 1.02 | [74] 1 | [75] 1.01 | [76] 0.946 | [77] 0.998 | [78] 0.975 | [79] 1 | [80] 0.993 | [81] 0.988 | [82] 1 | [83] 1 | [84] 0.985 | [85] 0.986 | [86] 0.995 | [87] 0.996 | [88] 0.937 | [89] 1 | [90] 0.997 | [91] 0.992 | [92] 1.02 | [93] 0.977 | [94] 1.01
